Measurements from PubChem BioAssay (NCI).
The panel holds about 79,000 compounds, 15% with a hit somewhere; the sample as a whole holds those more often. A number with no mark means an inactive call. Calls of active or inactive are those of the source. Cut-off read from the data, not from the text of the source: active = growth inhibition above about 70%; inactive = the rest.

Key:
[1] = NCI Yeast Anticancer Drug Screen. Data for the rad52 strain (AID 147);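 note: 0% = growth of vehicle-treated control cultures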; conditions: S. cerevisiae rad52 mutant growth inhibition, stronger effect = higher value
Summary of the method: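 Growth of repair-deficient yeast cells was compared between compound-treated and vehicle-treated cultures to give percent inhibition.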

[2] = NCI Yeast Anticancer Drug Screen. Data for the wt1 strain (AID 149);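 note: 0% = growth of vehicle-treated wt1 cultures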; conditions: S. cerevisiae wt1 strain (SPY 50644) growth inhibition, stronger effect = higher value
Summary of the method: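 The wt1 strain was treated with compounds, and growth was compared with vehicle-treated cultures to give inhibition.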

[3] = NCI Yeast Anticancer Drug Screen. Data for the mgt1 strain (AID 153); conditions: S. cerevisiae mgt1 mutant growth inhibition, stronger effect = higher value
Summary of the method: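 Compounds were applied to mgt1 mutant yeast, and growth was then compared against vehicle-treated control cultures to give percent inhibition.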

[4] = NCI Yeast Anticancer Drug Screen. Data for the rad50 strain (AID 155);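 note: 0% = growth of vehicle-only cultures of the same strain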; conditions: S. cerevisiae rad50 strain growth inhibition, stronger effect = higher value
Summary of the method: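 Cells are treated with compound, grown, and their growth is then scored against vehicle-only cultures of the same repair-deficient yeast strain.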

[5] = NCI Yeast Anticancer Drug Screen. Data for the mec2-1 strain (AID 157); conditions: S. cerevisiae mec2-1 strain, stronger effect = higher value
Summary of the method: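 Compounds were applied to mec2-1 yeast cells. Their growth was then compared with that of vehicle-treated cultures to give growth inhibition.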

[6] = NCI Yeast Anticancer Drug Screen. Data for the rad14 strain (AID 159);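 note: 0% = growth of vehicle-treated control cultures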; conditions: S. cerevisiae rad14 strain growth inhibition, stronger effect = higher value
Summary of the method: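 Readout: yeast growth inhibition, referenced to vehicle-only cultures. Strain bears a defined alteration in DNA damage repair.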

[7] = NCI Yeast Anticancer Drug Screen. Data for the sgs1 mgt1 strain (AID 161);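 note: 0% = growth of cultures given vehicle only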; conditions: S. cerevisiae sgs1 mgt1 strain, stronger effect = higher value
Summary of the method: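 Yeast cells carrying a defined DNA-repair defect were exposed to test compounds. Growth inhibition was measured relative to vehicle-treated controls.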

[8] = NCI Yeast Anticancer Drug Screen. Data for the CLN2oe strain (AID 163);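 note: 0% = growth of vehicle-only control cultures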; conditions: S. cerevisiae CLN2oe strain, stronger effect = higher value
Summary of the method: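 Cells of an engineered yeast line with disturbed cell-cycle regulation are treated with compound. Inhibition of growth is then calculated relative to the vehicle-treated reference.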

[9] = NCI Yeast Anticancer Drug Screen. Data for the cln2 rad14 strain (AID 165);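 note: 0% = growth equal to vehicle treated cultures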; conditions: S. cerevisiae cln2 rad14 strain, stronger effect = higher value
Summary of the method: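 Strain: cln2 rad14 yeast, altered in cell cycle control and DNA damage repair. Read-out: growth inhibition vs vehicle.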

[10] = NCI Yeast Anticancer Drug Screen. Data for the bub3 strain (AID 167); conditions: S. cerevisiae bub3 mutant strain, stronger effect = higher value
Summary of the method: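 Part of a panel of yeast mutants defective in DNA damage repair or cell cycle regulation. Each strain is grown with compound, and inhibition is calculated relative to solvent-treated cultures.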

[11] = NCI Yeast Anticancer Drug Screen. Data for the wt2 strain (AID 169);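 note: 0% = growth of vehicle-treated yeast cultures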; conditions: S. cerevisiae wt2 strain growth inhibition, stronger effect = higher value
Summary of the method: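 Growth of compound-treated yeast is measured and expressed as inhibition relative to vehicle-only controls.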

[12] = NCI Yeast Anticancer Drug Screen. Data for the mlh1 strain (AID 171);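 note: 0% = growth of vehicle-treated control cultures of the same strain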; conditions: S. cerevisiae mlh1 strain growth inhibition, stronger effect = higher value
Summary of the method: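 Test agents were incubated with yeast bearing a defined DNA damage repair or cell cycle control alteration; values are growth inhibition normalised to vehicle-treated cultures.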

[13] = NCI Yeast Anticancer Drug Screen. Data for the sgs1 strain (AID 173);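 note: 0% = growth of vehicle-only control cultures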; conditions: S. cerevisiae sgs1 mutant, stronger effect = higher value
Summary of the method: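 Strain with an altered DNA repair or cell cycle pathway exposed to compound. Growth then measured. Value = inhibition versus vehicle control.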

[14] = NCI Yeast Anticancer Drug Screen. Data for the mlh1 rad18 strain (AID 175); conditions: S. cerevisiae mlh1 rad18 strain growth inhibition, stronger effect = higher value
Summary of the method: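 A repair-deficient yeast strain is exposed to test compound, and growth is scored relative to vehicle-treated controls.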

[15] = NCI Yeast Anticancer Drug Screen. Data for the rad18 strain (AID 177); conditions: S. cerevisiae rad18 mutant growth inhibition, stronger effect = higher value
Summary of the method: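 DNA-repair-defective yeast; compound treatment; growth inhibition scored against vehicle.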

[16] = at 5.0 µM (retest, dose inferred, filed as 0.5)
[17] = at 50.0 µM (retest, dose inferred, filed as 5.0)

COc1ccc2nc(CCc3ccccc3)ccc2c1
growth inhibition ([1]; at 1.2 µM): -18% | growth inhibition ([1]; at 3.7 µM): -25% | growth inhibition ([1]; at 11.0 µM): -14% | growth inhibition ([1]; at 33.0 µM): -7% | growth inhibition ([1]; at 100.0 µM): 96% (active) | growth inhibition ([2]; at 1.2 µM): -5% | growth inhibition ([2]; at 3.7 µM): -7% | growth inhibition ([2]; at 11.0 µM): -1% | growth inhibition ([2]; at 33.0 µM): -7% | growth inhibition ([2]; at 100.0 µM): 96% (active) | growth inhibition ([3]; at 1.2 µM): -9% | growth inhibition ([3]; at 3.7 µM): -7% | growth inhibition ([3]; at 11.0 µM): -6% | growth inhibition ([3]; at 33.0 µM): -5% | growth inhibition ([3]; at 100.0 µM): 35% | growth inhibition ([4]; at 1.2 µM): -20% | growth inhibition ([4]; at 3.7 µM): -21% | growth inhibition [4, 16]: -6% | growth inhibition ([4]; at 11.0 µM): -27% | growth inhibition ([4]; at 33.0 µM): -8% | growth inhibition [4, 17]: 55% | growth inhibition ([4]; at 50.0 µM): 69.3% | growth inhibition ([4]; at 100.0 µM): 94% (active) | growth inhibition ([5]; at 1.2 µM): -7% | growth inhibition ([5]; at 3.7 µM): -5% | growth inhibition [5, 16]: -7% | growth inhibition ([5]; at 11.0 µM): -8% | growth inhibition ([5]; at 33.0 µM): -11% | growth inhibition [5, 17]: 81% (active) | growth inhibition ([5]; at 50.0 µM): 84.7% (active) | growth inhibition ([5]; at 100.0 µM): 50% | growth inhibition ([6]; at 1.2 µM): 3% | growth inhibition ([6]; at 3.7 µM): -8% | growth inhibition ([6]; at 11.0 µM): 11% | growth inhibition ([6]; at 33.0 µM): 2% | growth inhibition ([6]; at 100.0 µM): 95% (active) | growth inhibition [7, 16]: 5% | growth inhibition [7, 17]: 87% (active) | growth inhibition ([7]; at 50.0 µM): 84.1% (active) | growth inhibition ([8]; at 1.2 µM): -12% | growth inhibition ([8]; at 3.7 µM): -13% | growth inhibition ([8]; at 11.0 µM): -18% | growth inhibition ([8]; at 33.0 µM): -16% | growth inhibition ([8]; at 100.0 µM): 20% | growth inhibition [9, 16]: -6% | growth inhibition [9, 17]: -1% | growth inhibition ([9]; at 50.0 µM): -7.95% | growth inhibition ([10]; at 1.2 µM): -6% | growth inhibition ([10]; at 3.7 µM): 6% | growth inhibition [10, 16]: 14% | growth inhibition ([10]; at 11.0 µM): 12% | growth inhibition ([10]; at 33.0 µM): 34% | growth inhibition [10, 17]: 78% (active) | growth inhibition ([10]; at 50.0 µM): 87.7% (active) | growth inhibition ([10]; at 100.0 µM): 88% (active) | growth inhibition ([11]; at 1.2 µM): 5% | growth inhibition ([11]; at 3.7 µM): 4% | growth inhibition ([11]; at 11.0 µM): 20% | growth inhibition ([11]; at 33.0 µM): 39% | growth inhibition ([11]; at 100.0 µM): 99% (active) | growth inhibition ([12]; at 1.2 µM): -15% | growth inhibition ([12]; at 3.7 µM): -10% | growth inhibition ([12]; at 11.0 µM): -12% | growth inhibition ([12]; at 33.0 µM): -14% | growth inhibition ([12]; at 100.0 µM): 91% (active) | growth inhibition ([13]; at 1.2 µM): -24% | growth inhibition ([13]; at 3.7 µM): -17% | growth inhibition ([13]; at 11.0 µM): -3% | growth inhibition ([13]; at 33.0 µM): 21% | growth inhibition ([13]; at 100.0 µM): 96% (active) | growth inhibition [14, 16]: -6% | growth inhibition [14, 17]: 70% (active) | growth inhibition ([14]; at 50.0 µM): 30.9% | growth inhibition ([15]; at 1.2 µM): -11% | growth inhibition ([15]; at 3.7 µM): -12% | growth inhibition ([15]; at 11.0 µM): -13% | growth inhibition ([15]; at 33.0 µM): -19% | growth inhibition ([15]; at 100.0 µM): 92% (active)

Cc1ccc(Nc2n[nH]c(=S)s2)c(C)c1
growth inhibition ([1]; at 1.2 µM): -42% | growth inhibition ([1]; at 3.7 µM): -28% | growth inhibition ([1]; at 11.0 µM): -33% | growth inhibition ([1]; at 33.0 µM): 2% | growth inhibition ([1]; at 100.0 µM): 89% (active) | growth inhibition ([2]; at 1.2 µM): -16% | growth inhibition ([2]; at 3.7 µM): -3% | growth inhibition ([2]; at 11.0 µM): -10% | growth inhibition ([2]; at 33.0 µM): 18% | growth inhibition ([2]; at 100.0 µM): 90% (active) | growth inhibition ([3]; at 1.2 µM): -52% | growth inhibition ([3]; at 3.7 µM): -56% | growth inhibition ([3]; at 11.0 µM): -21% | growth inhibition ([3]; at 33.0 µM): 58% | growth inhibition ([3]; at 100.0 µM): 85% (active) | growth inhibition ([4]; at 1.2 µM): -11% | growth inhibition ([4]; at 3.7 µM): -15% | growth inhibition [4, 16]: 21% | growth inhibition ([4]; at 11.0 µM): 0% | growth inhibition ([4]; at 33.0 µM): 15% | growth inhibition [4, 17]: 18% | growth inhibition ([4]; at 50.0 µM): 56.3% | growth inhibition ([4]; at 100.0 µM): 90% (active) | growth inhibition ([5]; at 1.2 µM): -44% | growth inhibition ([5]; at 3.7 µM): -45% | growth inhibition [5, 16]: -11% | growth inhibition ([5]; at 11.0 µM): -18% | growth inhibition ([5]; at 33.0 µM): -3% | growth inhibition [5, 17]: 8% | growth inhibition ([5]; at 50.0 µM): 14.8% | growth inhibition ([5]; at 100.0 µM): 83% (active) | growth inhibition ([6]; at 1.2 µM): -45% | growth inhibition ([6]; at 3.7 µM): -33% | growth inhibition ([6]; at 11.0 µM): -41% | growth inhibition ([6]; at 33.0 µM): 37% | growth inhibition ([6]; at 100.0 µM): 91% (active) | growth inhibition [7, 16]: -6% | growth inhibition [7, 17]: 44% | growth inhibition ([7]; at 50.0 µM): 70.5% (active) | growth inhibition ([8]; at 1.2 µM): 4% | growth inhibition ([8]; at 3.7 µM): 0% | growth inhibition ([8]; at 11.0 µM): -10% | growth inhibition ([8]; at 33.0 µM): 13% | growth inhibition ([8]; at 100.0 µM): 76% (active) | growth inhibition [9, 16]: 24% | growth inhibition [9, 17]: 49% | growth inhibition ([9]; at 50.0 µM): 48.1% | growth inhibition ([10]; at 1.2 µM): 3% | growth inhibition ([10]; at 3.7 µM): 10% | growth inhibition [10, 16]: 3% | growth inhibition ([10]; at 11.0 µM): 30% | growth inhibition ([10]; at 33.0 µM): 17% | growth inhibition [10, 17]: 71% (active) | growth inhibition ([10]; at 50.0 µM): 52.5% | growth inhibition ([10]; at 100.0 µM): 84% (active) | growth inhibition ([11]; at 1.2 µM): -38% | growth inhibition ([11]; at 3.7 µM): -34% | growth inhibition ([11]; at 11.0 µM): -10% | growth inhibition ([11]; at 33.0 µM): 62% | growth inhibition ([11]; at 100.0 µM): 91% (active)
